Screens: PubChem BioAssay, National Center for Advancing Translational Sciences (NCATS)
Most compounds without a hit are left out; they make up all but 19% or so of the library.
DT40 TDP1 no CPT = qHTS for Inhibitors of human tyrosyl-DNA phosphodiesterase 1 (TDP1): qHTS in cells in absence of CPT. 420,000 tested, 15% active. AID 686978, 2013. Potency, µM (top dose mostly 46.2 µM), most hits filed as inhibitors. DT40 Tdp1-/- hTDP1 cells, no CPT, ATP luminescence, 48 h; note: nearly all actives have a fitted effect of over 55% in size
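Growth kinetics read by CellTiter-Glo luminescence after ≥48 hr at 37 °C. Cells: DT40 Tdp1-/- stably carrying human TDP1, 400 per well, compound exposure in the absence of CPT (DMSO vehicle).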
TDP1 cell CPT = growth inhibition of DT40 Tdp1-/-;hTDP1 cells with camptothecin (screen for TDP1 inhibitors); chicken DT40 Tdp1-/-;hTDP1 cells + 20 nM CPT, ATP luminescence, 48 h; Potency, µM (series often up to 46.2 µM), most hits filed as inhibitors; 420,000 tested, 12% active; note: nearly all actives have a fitted effect of over 55% in size
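Cell growth measured by CellTiter-Glo luminescence after a minimum 48 h, 37 C compound exposure with 20 nM CPT in Tdp1-knockout DT40 cells stably expressing hTDP1, seeded 400/well; qHTS titration format.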
IL1B secr inh = inhibitors of inflammasome signaling (IL-1 beta secretion); THP-1 LPS/ATP IL-1B secretion, AlphaLISA, 16 h; active compounds read low; activity change, % at 57.5 µM; 360,000 tested, 4.7% active; AID 743279; in the data active = activity change below about -50%; inconclusive = mostly about -30% to -49%
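Secreted IL-1B measured by AlphaLISA bead assay after 16 h compound exposure of THP-1 cells; compounds (final up to 57.5 uM) added 1 h before LPS (250 ng/mL) and ATP (1.25 mM) stimulation; lower signal means less secretion.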
uPA surface inh = blocks generation of uPA at the cell surface. cell surface uPA generation assay, qHTS. Potency, µM (highest dose often 38.3 µM), actives largely listed as inhibitors. 330,000 tested, 0.31% active. AID 540303; active = well fitted inhibition curve with a large enough effect; inconclusive = small, poorly fitted or top-dose-only effect; inactive = no such curve, though single readings can be large or run the other way; tested in mouse RAW 264.7 cells; note: nearly all actives have a fitted effect of over 55% in size
HT1080 IDH1KD tx = HT-1080 IDH1 knockdown cell toxicity (counter line); HT-1080 IDH1 knockdown viability, ATP luminescence, 48 h; Potency, µM (doses to about 46.1 µM), usual class: cytotoxic; AID 686971; 360,000 tested, 2% active
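After a 2 h attachment period, IDH1KD HT-1080 cells took pin-transferred compound for 48 h at 37 °C; ATP-based luminescence after 10 min room-temperature reagent incubation reported viability.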
HT1080-NT tox = kills 2HG-producing HT-1080-NT fibrosarcoma cells; 360,000 tested, 1.6% active; AID 686970; Potency, µM (top dose mostly 46.1 µM), most hits filed as cytotoxic; HT-1080-NT fibrosarcoma viability, CellTiter-Glo ATP luminescence, 48 h;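 note: NT is the 2HG producing partner of a matched IDH1 knockdown line; nearly all actives have a fitted effect of over 55% in size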
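Viability of the 2HG-overproducing fibrosarcoma line after 48 hours of compound exposure at 37 degrees C was determined by luminescence with CellTiter-Glo, and concentration-effect curves were then fitted and categorized.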
Of the large screens only hits and unclear results are named; the others gave an inactive call. Unless noted, calls come from the whole dose curve; as a rule, active = well fitted curve in the direction sought with a large enough effect; inconclusive = small, poorly fitted or top-dose-only effect, or another doubt; inactive = no such curve, though single readings can be large; an effect the other way counts as inactive or inconclusive.

CCOC(=O)c1c(-c2ccccc2)csc1NC(=O)C(C)NCCCN1CCOCC1 (stereo not drawn)	DT40 TDP1 no CPT inconclusive, TDP1 cell CPT inconclusive, IL1B secr inh -53, HT1080 IDH1KD tx inconclusive, HT1080-NT tox inconclusive
CC(=O)Nc1ccc(CCCCc2ccc(NC(C)=O)cc2)cc1	none
OC(c1ccccc1)(c1ccccc1)C1CCN(CCCOc2ccc(F)cc2)CC1	DT40 TDP1 no CPT inconclusive, TDP1 cell CPT inconclusive, IL1B secr inh -53, HT1080 IDH1KD tx 23µM, HT1080-NT tox 21µM (no result: uPA surface inh)
Cc1ccc(C(=O)Nc2ncccc2O)cc1S(=O)(=O)N1CCCCC1	none
COC(=O)c1ccccc1NC(=S)N(Cc1ccc2c(c1)OCO2)Cc1cc2ccc(C)cc2[nH]c1=O	DT40 TDP1 no CPT inconclusive, TDP1 cell CPT inconclusive
Cc1ccccc1N1CC(C(=O)Nc2ccc(S(=O)(=O)N3CCCCC3)cc2)CC1=O (stereo not drawn)	DT40 TDP1 no CPT 16µM, TDP1 cell CPT inconclusive (no result: uPA surface inh)
COc1ccc(-c2nnc(NC(=O)c3ccccc3C)o2)cc1	DT40 TDP1 no CPT 15µM, TDP1 cell CPT 16µM
Cc1c(C(=O)N2CCN(Cc3ccc4c(c3)OCO4)CC2)sc2ncnc(N3CCN(c4ccccc4F)CC3)c12	DT40 TDP1 no CPT 8.2µM, TDP1 cell CPT 18µM, IL1B secr inh inconclusive, HT1080 IDH1KD tx 18µM, HT1080-NT tox inconclusive
CCCN(C(=O)c1sc2nc3n(c(=O)c2c1C)CCCC3)c1ccccc1C	DT40 TDP1 no CPT inconclusive, TDP1 cell CPT 18µM (no result: IL1B secr inh, uPA surface inh, HT1080 IDH1KD tx, HT1080-NT tox)
O=C(N/N=C/c1ccc(Cl)cc1)c1sccc1OCc1ccc(F)cc1	DT40 TDP1 no CPT 1.3µM, TDP1 cell CPT 1.2µM, HT1080 IDH1KD tx 1.3µM, HT1080-NT tox 2.6µM
COc1ccc(NC(=O)C2CCC(CNS(=O)(=O)c3ccc4c(c3)C(C)(C)C(=O)N4C)CC2)cc1 (stereo not drawn)	none (no result: IL1B secr inh, uPA surface inh, HT1080 IDH1KD tx, HT1080-NT tox)
O=C(CSc1nnc(-c2ccc3c(c2)OCO3)o1)Nc1ncc(Cl)cc1Cl	DT40 TDP1 no CPT 21µM, TDP1 cell CPT 21µM, uPA surface inh inconclusive, HT1080 IDH1KD tx inconclusive, HT1080-NT tox inconclusive
CC1CCN(c2ccc3c(c2)S(=O)(=O)c2cccc(C(=O)NC4CCCCC4)c2C3=O)CC1	DT40 TDP1 no CPT 16µM, TDP1 cell CPT 16µM
Cc1ccc(NC(=O)C2CSC3(C)CCC(=O)N23)cc1S(=O)(=O)N1CCCCCC1 (stereo not drawn)	DT40 TDP1 no CPT inconclusive, TDP1 cell CPT inconclusive, IL1B secr inh inconclusive, uPA surface inh inconclusive
Cc1ccc(S(=O)(=O)N(CC(=O)O)Cc2ccccc2)cc1	none (no result: uPA surface inh)
COC(=O)c1ccc2c(=O)n(CCCCCC(=O)NCCNC(C)=O)c(=O)[nH]c2c1	TDP1 cell CPT inconclusive
CCn1c(O)c(/C=C2\C=Nc3ccccc32)sc1=Nc1ccc(C)cc1	DT40 TDP1 no CPT inconclusive, TDP1 cell CPT inconclusive
Cc1ccc(OCc2cc(C(=O)NCC(C)(C)N3CCOCC3)no2)cc1C	DT40 TDP1 no CPT inconclusive, TDP1 cell CPT inconclusive, IL1B secr inh -70
Cc1ccc(Cl)cc1N(C)C(=O)c1sc2nc3n(c(=O)c2c1C)CCCC3	DT40 TDP1 no CPT 16µM, TDP1 cell CPT inconclusive (no result: IL1B secr inh, uPA surface inh, HT1080 IDH1KD tx, HT1080-NT tox)
CC(C)CNc1ncnc2c1ncn2[C@H]1CN(Cc2ccc(-c3ccccc3)cc2)C[C@@H](CO)O1	DT40 TDP1 no CPT 4.1µM, TDP1 cell CPT 5.2µM, HT1080 IDH1KD tx inconclusive, HT1080-NT tox 18µM (no result: uPA surface inh)
COC(=O)c1c(C)[nH]c(C(=O)CSc2ncnc3sc(-c4ccccc4)cc23)c1C	DT40 TDP1 no CPT 16.4µM, TDP1 cell CPT 18.4µM
COc1ccc(S(=O)(=O)NCc2ccccn2)cc1Br	none
CCCCCCCC(=O)OCC(O)CO (stereo not drawn)	none
COc1ccc(CCNC(=O)CN2C(=O)C(=O)N(C3CCCC3)C2=O)cc1OC	none
CSc1cccc(NC(=O)c2nnn(CC(=O)Nc3cc(C)cc(C)c3)c2N)c1	DT40 TDP1 no CPT 6.5µM, TDP1 cell CPT inconclusive, HT1080 IDH1KD tx inconclusive, HT1080-NT tox inconclusive
COc1cccc(OCc2cc(C(=O)N3CCNC(=O)C3Cc3ccccc3)no2)c1 (stereo not drawn)	TDP1 cell CPT inconclusive
O=C(c1ccc(COc2ccccc2Br)o1)N1N=C(C(F)F)CC1(O)C(F)F (stereo not drawn)	DT40 TDP1 no CPT 26µM, TDP1 cell CPT 18µM
COc1cc(C2c3c(-c4cc(C)ccc4O)n[nH]c3C(=O)N2Cc2cccnc2)cc(OC)c1OC (stereo not drawn)	none (no result: IL1B secr inh, uPA surface inh, HT1080 IDH1KD tx, HT1080-NT tox)
CCCCC1=CC2=CC(=O)C(C)(OC(=O)CC)C(=O)C2=CN1Cc1ccccc1 (stereo not drawn)	DT40 TDP1 no CPT 18µM, TDP1 cell CPT 13µM
